Assay [1] in a line: qHTS assay to identify small molecule agonists of the peroxisome proliferator-activated receptor delta (PPARd) signaling pathway - cell viability counter screen (AID 743211). Also: nearly all actives have a fitted effect of over 55% in size. In outline:
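PPARd-bla HEK293H cells (3000/well) were pre-incubated 5 h at 37 C, then exposed to compound for 17 h at 37 C. After 2 h with LiveBLAzer substrate, CellTiter-Glo was added to the same wells; luminescence read after 30 min at room temperature.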

For assay [2], the target named is Peroxisome proliferator-activated receptor delta (Homo sapiens) (UniProt Q03181). Description: qHTS assay to identify small molecule agonists of the peroxisome proliferator-activated receptor delta (PPARd) signaling pathway (AID 743212; calls by dose curve). The method, boiled down: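 Read-out: beta-lactamase FRET fluorescence after 2 h room-temperature incubation with LiveBLAzer B/G substrate. Cells were HEK293H carrying a UAS-bla reporter for PPARd, treated at 37 C with DMSO-dissolved compounds.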

Assay [3] is described as follows: qHTS assay to identify small molecule antagonists of the peroxisome proliferator-activated receptor delta (PPARd) signaling pathway - cell viability counter screen (AID 743213). Also: nearly all actives have a fitted effect of over 50% in size. The method, boiled down: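 CellTiter-Glo was added to PPARd-bla HEK293H wells following 17 h compound treatment in the presence of 300 nM L165041. Luminescence was recorded after 30 min at room temperature.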
Background: Quantitative high-throughput screening tests each substance at several concentrations.

In assay [4] the target is Peroxisome proliferator-activated receptor delta (Homo sapiens) (UniProt Q03181). Description: qHTS assay to identify small molecule antagonists of the peroxisome proliferator-activated receptor delta (PPARd) signaling pathway (AID 743215; active = well fitted inhibition curve with a large enough effect in the signal ratio in the repeat runs, not every such curve was filed as active; the % refers to the signal ratio;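 also: cells stimulated with agonist L165041 at 300 nM final during compound exposure; series mostly up to about 62 µM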). The method, boiled down: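 Agonist L165041 (300 nM final) added with compound to PPARd-bla HEK293H UAS-bla reporter cells; 17 h incubation at 37 C. Read-out: LiveBLAzer FRET substrate, 2 h at room temperature, fluorescence intensity.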

Assay [5] in a line: qHTS assay to identify small molecule agonists of the farnesoid-X-receptor (FXR) signaling pathway - cell viability counter screen (AID 743218). Also: nearly all actives have a fitted effect of over 45% in size. The method, boiled down:
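Viability counter screen in the same wells: CellTiter-Glo luminescence, 30 min room-temperature incubation, measured after the beta-lactamase read. Cells were GeneBLAzer FXR-UAS-bla HEK 293T, compound-treated 16 h at 37C.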

For assay [6], the target named is Bile acid receptor (Homo sapiens) (UniProt Q96RI1). Description: qHTS assay to identify small molecule agonists of the farnesoid-X-receptor (FXR) signaling pathway (AID 743220; active = well fitted activation curve with a large enough effect in the signal ratio in the repeat runs, not every such curve was filed as active; the % refers to the signal ratio). In outline: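 FXR-UAS-bla HEK 293T cells carrying a UAS-driven beta-lactamase reporter were plated for 5 h at 37C/5% CO2, then exposed to DMSO-dissolved Tox21 10K compounds for 16 h at 37C. A LiveBLAzer B/G FRET substrate was loaded for 2 h at room temperature before fluorescence reading.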

The nature of assay [7]: qHTS assay to identify small molecule antagonists of the farnesoid-X-receptor (FXR) signaling pathway - cell viability counter screen (AID 743221; active = well fitted cell-killing curve with a large enough effect in the repeat runs, not every such curve was filed as active; also: nearly all actives have a fitted effect of over 50% in size). In outline: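 GeneBLAzer FXR-UAS-bla HEK 293T cells, compound plus chenodeoxycholic acid (50 uM final), 16 h at 37 C. CellTiter-Glo added to the same wells after the beta-lactamase read; luminescence read after 30 min at room temperature as viability.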

Assay [8] has as its target Vitamin D3 receptor (Homo sapiens) (UniProt P11473). The assay is described as follows: qHTS assay to identify small molecule agonists of the vitamin D receptor (VDR) signaling pathway (AID 743222; calls by dose curve). The method, boiled down:
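Agonist mode, beta-lactamase reporter: fluorescence from LiveBLAzer B/G FRET substrate (2 h, room temperature) read after 16 h compound treatment at 37 C of VDR-bla cells, which were pre-incubated 4 h after seeding.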

Assay [9] has the same target. Description: qHTS assay to identify small molecule antagonists of the vitamin D receptor (VDR) signaling pathway (AID 743223; active = well fitted inhibition curve with a large enough effect in the signal ratio in the repeat runs, not every such curve was filed as active; the % refers to the signal ratio). In outline:
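VDR-bla cells were treated with compound plus 3 nM final 1alpha,25-dihydroxyvitamin D3 for 16 h at 37C. Beta-lactamase reporter read by B/G FRET substrate fluorescence after 2 h at room temperature. qHTS format.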

Assay [10] can be described thus: qHTS assay to identify small molecule agonists of the vitamin D receptor (VDR) signaling pathway - cell viability counter screen (AID 743224). Also: nearly all actives have a fitted effect of over 50% in size. Also: potency is read from the fitted curve at half-maximal effect. In outline:
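Counter screen run in the same wells as the VDR-bla reporter assay: CellTiter-Glo luminescence, 30 min at room temperature, after 16 h compound treatment at 37C of cells pre-plated for 4 h.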

A short description of assay [11]: qHTS assay to identify small molecule antagonists of the vitamin D receptor (VDR) signaling pathway - cell viability counter screen (AID 743225). Also: nearly all actives have a fitted effect of over 50% in size. In outline: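 VDR-UAS-bla HEK 293T cells were plated and incubated 4 h at 37C, then dosed with compound plus 3 nM (final) 1-alpha,25-dihydroxyvitamin D3 for 16 h. After the 2 h beta-lactamase read, viability in the same wells was read as CellTiter-Glo luminescence after 30 min at room temperature.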

The nature of assay [12]: qHTS assay to identify small molecule agonists of the NFkB signaling pathway (AID 1159509; active = well fitted curve in the direction sought with a large enough effect in the signal ratio in the repeat runs, not every such curve was filed as active; the % refers to the signal ratio; also: series mostly up to about 61 µM). In outline:
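Readout: FRET fluorescence, 405 nm excitation, 460/530 nm emission; beta-lactamase expression disrupts FRET. Cells: ME-180 stably carrying NF-kB-driven bla reporter. Compound exposure 5 hr, 37 C, 5% CO2.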

Assay [13] in a line: qHTS assay to identify small molecule agonists of the NFkB signaling pathway - cell viability counter screen (AID 1159515; calls by dose curve; also: series mostly up to about 61 µM; nearly all actives have a fitted effect of over 55% in size). In outline: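 Read by CellTiter-Glo luminescence (30 min, room temperature) in the wells also used for the beta-lactamase FRET read. ME-180 NFkB-bla cells at 2,000 per well were plated overnight, then exposed to compound for 5 hr at 37 C.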
Assay [14] is described as follows: qHTS assay to identify small molecule agonists of the endoplasmic reticulum stress response signaling pathway (AID 1159516; active = well fitted activation curve with a large enough effect in the signal ratio in the repeat runs, not every such curve was filed as active; the % refers to the signal ratio). The method, boiled down:
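Ratiometric FRET readout (405 nm excitation; 460 and 530 nm emission) of a beta-lactamase gene driven by the ER stress response element, after 2 hr substrate loading. HeLa ESRE-bla cells were seeded overnight and treated with compounds for only 5 hr at 37 C.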

Assay [15] can be described thus: qHTS assay to identify small molecule antagonists of the retinoid-related orphan receptor gamma (ROR-gamma) signaling pathway - cell viability counter screen (AID 1159520). Also: nearly all actives have a fitted effect of over 50% in size. In outline: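 Tet-on ROR gamma CHO cells were given compounds for 2 hr, then doxycycline hyclate at 1 uM final, and incubated 16 hr at 37 C. Viability was measured as ATP content by CellTiter-Glo luminescence.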

In assay [16] the target is Nuclear receptor ROR-gamma (Homo sapiens) (UniProt P51449). The assay is described as follows: qHTS assay to identify small molecule antagonists of the retinoid-related orphan receptor gamma (ROR-gamma) signaling pathway (AID 1159521). The method, boiled down: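 Tet-on ROR-gamma CHO cells with ROR response element-luciferase reporter; compounds added 2 hr before 1 uM doxycycline induction, then 16 hr at 37 C. Antagonism scored as decreased ONE-Glo luminescence.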

A short description of assay [17]: qHTS assay to identify small molecule agonists of the AP-1 signaling pathway - cell viability counter screen (AID 1159525; calls by dose curve; also: nearly all actives have a fitted effect of over 55% in size). The method, boiled down: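 Same-well cytotoxicity counter screen of the Tox21 10K library in ME-180 cells. The readout is ATP-dependent luminescence after 5 h compound treatment. Data are normalised to DMSO and tetra n-octyl ammonium bromide controls.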

Assay [18] addresses Bile acid receptor (Homo sapiens) (UniProt Q96RI1). Description: qHTS assay to identify small molecule antagonists of the farnesoid-X-receptor (FXR) signaling pathway (AID 743217; active = well fitted inhibition curve with a large enough effect in the signal ratio in the repeat runs, not every such curve was filed as active; the % refers to the signal ratio). The method, boiled down: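 Antagonist mode: chenodeoxycholic acid at 50 uM final stimulates a UAS-driven beta-lactamase reporter in HEK 293T FXR-bla cells during 16 h, 37C compound exposure. Read-out is FRET substrate fluorescence after 2 h at room temperature.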

Assay [19] can be described thus: qHTS assay to identify small molecule agonists of the AP-1 signaling pathway (AID 1159526; calls by dose curve).
Assay [20] can be described thus: qHTS assay to identify small molecule agonists of the endoplasmic reticulum stress response signaling pathway - cell viability counter screen (AID 1159517; calls by dose curve). The method, boiled down:
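Steps: seed 1,500 ESRE-bla HeLa cells per well; incubate overnight at 37 C, 5% CO2; add compounds in DMSO for 5 hr; run FRET substrate 2 hr RT; add CellTiter-Glo, wait 30 min, read luminescence.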

Experimental findings from PubChem BioAssay (Tox21) are described below.

Inconclusive results are not listed. Values without a mark were called inactive. Active and inactive are the calls of the source. Unless noted, calls follow the shape of the dose curve; as a rule, active = well fitted curve in the direction sought with a large enough effect in the repeat runs; inconclusive = weak or mixed curves; inactive = no such curve, though single readings can be large; an effect the other way counts as inactive or inconclusive.

Vitamin D3 receptor (Homo sapiens), sequence (P11473 whole entry, looked up): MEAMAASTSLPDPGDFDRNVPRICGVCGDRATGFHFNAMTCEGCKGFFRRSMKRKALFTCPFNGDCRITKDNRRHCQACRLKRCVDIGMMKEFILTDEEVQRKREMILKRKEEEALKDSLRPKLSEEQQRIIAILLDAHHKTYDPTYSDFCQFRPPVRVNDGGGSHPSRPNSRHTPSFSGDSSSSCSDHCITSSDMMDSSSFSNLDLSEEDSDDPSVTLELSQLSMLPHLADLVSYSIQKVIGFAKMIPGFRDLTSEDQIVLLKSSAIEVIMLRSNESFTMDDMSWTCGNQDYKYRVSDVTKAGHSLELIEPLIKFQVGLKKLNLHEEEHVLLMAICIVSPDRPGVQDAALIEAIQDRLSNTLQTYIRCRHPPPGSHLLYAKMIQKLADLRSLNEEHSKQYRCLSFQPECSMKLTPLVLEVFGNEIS
Bile acid receptor (Homo sapiens), sequence (Q96RI1 whole entry, looked up): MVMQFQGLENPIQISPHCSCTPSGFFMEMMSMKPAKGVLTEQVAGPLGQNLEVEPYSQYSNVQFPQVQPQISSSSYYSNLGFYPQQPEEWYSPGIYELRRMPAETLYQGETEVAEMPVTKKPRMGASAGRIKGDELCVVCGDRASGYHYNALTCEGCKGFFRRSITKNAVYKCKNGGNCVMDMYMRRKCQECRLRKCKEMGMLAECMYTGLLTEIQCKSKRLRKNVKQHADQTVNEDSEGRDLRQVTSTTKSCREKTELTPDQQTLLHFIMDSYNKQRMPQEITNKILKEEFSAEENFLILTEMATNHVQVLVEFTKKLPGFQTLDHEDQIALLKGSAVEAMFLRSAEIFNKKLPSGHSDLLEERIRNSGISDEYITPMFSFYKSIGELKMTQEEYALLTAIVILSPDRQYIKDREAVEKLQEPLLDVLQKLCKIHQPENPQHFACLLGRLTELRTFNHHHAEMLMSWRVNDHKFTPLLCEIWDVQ
Peroxisome proliferator-activated receptor delta (Homo sapiens), sequence (Q03181 whole entry, looked up): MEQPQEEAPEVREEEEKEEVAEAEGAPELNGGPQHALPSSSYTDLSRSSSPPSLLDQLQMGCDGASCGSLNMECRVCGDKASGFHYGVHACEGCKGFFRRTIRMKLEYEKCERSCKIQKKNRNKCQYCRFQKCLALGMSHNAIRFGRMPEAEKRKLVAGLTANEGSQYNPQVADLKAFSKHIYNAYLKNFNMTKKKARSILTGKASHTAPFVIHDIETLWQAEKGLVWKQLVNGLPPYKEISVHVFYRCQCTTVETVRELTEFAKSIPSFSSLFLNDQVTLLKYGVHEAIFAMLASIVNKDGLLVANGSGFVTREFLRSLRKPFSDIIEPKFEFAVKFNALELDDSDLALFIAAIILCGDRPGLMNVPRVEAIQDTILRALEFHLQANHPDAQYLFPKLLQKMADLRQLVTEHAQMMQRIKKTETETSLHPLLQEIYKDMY

Take `Cc1cc(O)c(C(C)C)cc1Cl`: the Potency entry in assay [1], in assay [2], in assay [3], in assay [4], in assay [5] and in [6] was “inactive” throughout. Further, the Potency entry in assay [7], in assay [10], in assay [11], in [15] and in assay [16] was “inactive” each time. For the same compound, the compound was classed as inactive in assay [8], in assay [9], in assay [12], in assay [13], in assay [14] and in assay [17].

Consider `CC1=CC(=O)CC(C)(C)C1(O)/C=C/C(C)=C\C(=O)O` (configuration not stated), for which the Potency result in assay [1], in [2], in assay [3], in assay [4], in assay [18] and in [5] was “inactive” throughout. In addition, the Potency entry in [6], in [7], in assay [10], in assay [11], in assay [15] and in assay [16] was “inactive” in each case. For the same compound, the call in [8], in [9], in assay [12], in [13], in [14] and in assay [17] was inactive. Moreover, the outcome in assay [19] was inactive.

In the case of `O=C(/C=C/c1ccccc1)OCCCc1ccccc1`, the Potency result in assay [2], in assay [3], in [7], in assay [10], in assay [11] and in [15] was “inactive” each time. Besides, the Potency result in assay [16] was “inactive”. For the same compound, the compound was called inactive in [8], in assay [9], in assay [12], in [13], in [14] and in assay [17]. For the same compound, the outcome in assay [19] was inactive.

In the case of `Cc1nc2ccccc2s1`, the Potency entry in [1], in assay [2], in assay [3], in assay [4], in [5] and in [7] was “inactive” in each case. For the same compound, the Potency entry in assay [10], in assay [11], in assay [15] and in [16] was “inactive” throughout. For the same compound, the result in assay [8], in assay [12], in assay [13], in [14], in [17] and in assay [19] was inactive.

In the case of `CCCCC(CC)CNCC(CC)CCCC` (configuration not stated), the Potency entry in assay [1], in [2], in assay [3], in assay [4], in assay [5] and in [6] was “inactive” in each case. In addition, the Potency entry in assay [7], in assay [10], in assay [11], in assay [15] and in [16] was “inactive” in each case. Besides, the result in [8], in assay [9], in assay [12], in assay [13], in assay [14] and in assay [17] was inactive. For the same compound, the call in [19] was inactive.

On to `CC1=C(/C=C/C(C)=C\C=C\C(C)=C\C(=O)O)C(C)(C)CCC1`, for which the Potency result in assay [1], in assay [3], in assay [5], in assay [7] and in assay [10] was “inactive” each time. Besides, the outcome in assay [8], in [9], in [12], in assay [13], in assay [14] and in assay [20] was inactive. Also, the compound was called inactive in assay [17] and in assay [19].

Regarding `OC/C(Br)=C(\Br)CO`, the Potency result in [2], in assay [3], in [4], in assay [5], in assay [7] and in [10] was “inactive” in each case. For the same compound, the Potency result in [11], in [15] and in assay [16] was “inactive” throughout. Further, the outcome in assay [8], in assay [9], in assay [12], in assay [13], in assay [14] and in assay [17] was inactive. The compound was classed as inactive in assay [19].

As to `CC1C2CC(CC2C2CCCC(O)C2)C1(C)C` (configuration not stated), the Potency entry in [2], in assay [6] and in [16] was “inactive” each time. Also, the call in [8], in [12], in assay [13], in assay [14] and in [20] was inactive. For the same compound, the Potency in [10] was 49 µM (active).
